Records with an inconclusive call do not appear. Entries that show only a call come without a potency. Activity calls are given as the source filed them. The call rests on the fitted dose curve; in most records, active means well fitted activation curve with a large enough effect; inconclusive means small, poorly fitted or top-dose-only effect; inactive means flat fitted curve, though single readings scatter.
Potency means the concentration at half of the fitted maximal effect.

Relaxin receptor 2 (Homo sapiens), sequence (Q8WXD0 whole entry, looked up): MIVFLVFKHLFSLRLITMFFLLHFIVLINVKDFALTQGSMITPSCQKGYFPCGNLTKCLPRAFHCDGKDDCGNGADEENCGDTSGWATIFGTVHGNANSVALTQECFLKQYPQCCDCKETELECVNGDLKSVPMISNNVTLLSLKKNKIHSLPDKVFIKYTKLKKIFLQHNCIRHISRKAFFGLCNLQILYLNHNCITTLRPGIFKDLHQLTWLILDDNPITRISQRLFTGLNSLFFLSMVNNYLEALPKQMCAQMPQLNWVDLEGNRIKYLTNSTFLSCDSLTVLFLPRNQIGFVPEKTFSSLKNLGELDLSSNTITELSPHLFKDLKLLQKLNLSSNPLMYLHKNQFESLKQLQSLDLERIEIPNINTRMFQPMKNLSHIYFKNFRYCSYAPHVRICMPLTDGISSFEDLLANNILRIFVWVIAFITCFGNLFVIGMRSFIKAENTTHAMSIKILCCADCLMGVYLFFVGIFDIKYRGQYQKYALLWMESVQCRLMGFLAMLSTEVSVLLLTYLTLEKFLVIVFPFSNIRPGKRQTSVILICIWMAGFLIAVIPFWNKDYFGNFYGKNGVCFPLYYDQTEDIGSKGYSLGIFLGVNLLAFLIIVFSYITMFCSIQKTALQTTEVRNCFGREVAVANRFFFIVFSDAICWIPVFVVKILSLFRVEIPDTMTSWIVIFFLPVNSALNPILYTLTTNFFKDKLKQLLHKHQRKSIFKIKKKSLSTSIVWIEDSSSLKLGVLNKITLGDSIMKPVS

This assay has as its target Relaxin receptor 2 (Homo sapiens) (UniProt Q8WXD0). The assay is described as follows: qHTS Assay for Agonists of the Relaxin Receptor RXFP1: RXFP2 Hit Validation. Further: nearly all actives have a fitted effect of over 65% in size. As to conditions: HEK293 RXFP2 cAMP TR-FRET, 30 min; series mostly up to 115 µM. In a few lines: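 Concentration-response EC50s (Hill equation) come from a cAMP TR-FRET assay in HEK293 RXFP2 cells, compound for 30 min at 37C with PDE4 inhibitor.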
Background: In qHTS, concentration-response curves come from the screen itself.
As to `O=S(=O)(c1cccc(-c2cn3cccnc3n2)c1)N1CCOCC1`, the Potency is 34.6 µM (active).
For the compound `c1ccc(-c2nnc(-c3ccccn3)c(-c3ccccn3)n2)nc1`, the Potency result was “inactive”.
With `CCOc1ccc(NC(=O)CSc2ccc3nnc(-c4cccnc4)n3n2)cc1`, the Potency is 34.6 µM (active).
Then `Cc1ccccc1NC(=O)c1ccccc1NC(=O)c1ccco1`, with “inactive”; and `CCOC(=O)C1CCN(C(=O)c2cc3c(=O)n4ccccc4nc3s2)CC1`, with 48.9 µM (active); and `Cc1cc(C)n2nc(C(=O)Nc3ccc4c(c3)OCCO4)nc2n1`, with 6.9 µM (active).
As to `CCOC(=O)CNC(=O)CSc1ccc2nnc(-c3cccnc3)n2n1`, the Potency entry was “inactive”.
With `O=C(Nc1ccccc1C(=O)NCCc1ccc(O)cc1)c1ccco1`, the Potency entry was “inactive”.
Then `CCn1c(=O)c2sccc2n2c(CCCC(=O)NCc3cccnc3)nnc12`, with “inactive”; and `COc1cc(-c2nnc(SCC(=O)N(C)C3CCS(=O)(=O)C3)o2)cc(OC)c1OC` (configuration not stated), with “inactive”.
Regarding `CCOC(=O)N1CCN(S(=O)(=O)c2c(C)nc3scc(C)n3c2=O)CC1`, the Potency is 30.9 µM (active).
Then `Cc1cc2nc3ccc(=[N+](C)C)cc-3sc2cc1N`, with “inactive”; and `O=C(Nc1ccccc1C(=O)Nc1ccc(F)cc1)c1ccco1`, with “inactive”.
Then `Cc1cccc2cc(C#N)c(SCC(=O)NCc3cccs3)nc12`, with 19.4 µM (active).
Next, `NS(=O)(=O)c1ccc(CCNC(=O)C2CCN(c3ncnc4c3nc3n4CCCCC3)CC2)cc1`: 38.9 µM (active).
Turning to `COc1ccc(CCn2c(=N)c(C(=O)NCC3CCCO3)cc3c(=O)n4cccc(C)c4nc32)cc1` (configuration not stated), the Potency entry was “inactive”.
Consider `CCN(CC)S(=O)(=O)c1ccc(C(=O)NCCN2C(=O)S/C(=C\c3cccnc3)C2=O)cc1`, for which the Potency is 13.8 µM (active).
Next, `CC(C)n1cnc2c(N(C)c3cccc(Cl)c3)nc(N(CCO)CCO)nc21`: “inactive”; `Cc1cc(C)c(C(=O)CSc2n[nH]c(=O)n2C2CC2)cc1C`: “inactive”; `CCN(CC)S(=O)(=O)c1ccc2c(c1)nc(SCc1nc3ccsc3c(=O)[nH]1)n2CC`: 0.275 µM (active).
Turning to `Cc1cccn2c(=O)c(/C=C3\SC(=S)NC3=O)c(NCCCN3CCOCC3)nc12`, the Potency is 4.35 µM (active).
Next, `O=[N+]([O-])c1cccc(CSc2nnc3ccccn23)c1`: 34.6 µM (active); `COc1ccc(CN2C(=O)c3cccnc3C2=O)cc1S(=O)(=O)NC1CCCCC1C` (configuration not stated): 15.5 µM (active); `CCN(CC)CCCCCC(=O)Nc1ccccc1C(=O)Nc1ccccc1`: “inactive”.
As to `CC(=O)C1C(c2ccccc2)c2c(noc2C)CC1(C)O` (configuration not stated), the Potency result was “inactive”.
Then `COc1ccc(S(=O)(=O)N2CCOCC2)cc1NC(=O)CSc1nnc2ccccn12`, with 6.15 µM (active); and `COc1ccc(/C=C2/SC(=O)N(CCC(=O)Nc3ccc(C)cc3)C2=O)cc1OC`, with “inactive”; and `CCN(c1ccccc1)S(=O)(=O)c1ccc(OC)c(NC(=O)C2CC(=O)N(Cc3ccccc3)C2)c1` (configuration not stated), with “inactive”.
Then `N#C/C(=C/c1ccc(OCc2ccccc2)cc1)C(=O)NC1CCCCC1`, with “inactive”; and `Cc1ccnc(NS(=O)(=O)c2ccc(N3C(=O)c4ccccc4C3=O)cc2)n1`, with 18.8 µM (active); and `COc1cccc(CNC(=O)c2ccc(CS(=O)Cc3ccc(C)cc3)o2)c1` (configuration not stated), with “inactive”.
As for `O=C(Nc1ccccc1C(=O)Nc1ccccc1)c1ccco1`, the Potency entry is “inactive”.

The values above are taken from PubChem BioAssay AID489043 (National Center for Advancing Translational Sciences (NCATS), 2010).
